In PubChem BioAssay AID1159580 (chemical genetic matrix, 2015):
Among all 5,500 compounds or so, about 2,000 (36%) were called active. Roughly 18% stayed inconclusive and do not appear here. Rule as the data show it: active = normalized growth mostly below about 0.91 (no sharp cut-off); inconclusive = no clear call, values can overlap the other calls; inactive = mostly above about 0.92. The list shows a part of the results.

Assay: chemical genetic growth profiling, strain panel (AID 1159580);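 also: tested at 20 µM; growth read once vehicle control cultures reached saturation at 30 °C; 1 = growth at the plate median or of vehicle wells; lower values mean less growth of the strain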
Details: growth OD
[1] = S. cerevisiae deletion strains, locus YAL013W, strain DEP1, hits give low values
[2] = S. cerevisiae deletion strains, locus YBR229C, strain ROT2, hits give low values
[3] = S. cerevisiae deletion strains, locus YDL101C, strain DUN1, hits give low values
[4] = S. cerevisiae deletion strains, locus YDR150W, strain NUM1, hits give low values
[5] = S. cerevisiae deletion strains, locus YEL061C, strain CIN8, hits give low values
[6] = S. cerevisiae deletion strains, locus YGR078C, strain PAC10, hits give low values
[7] = S. cerevisiae deletion strains, locus YHR030C, strain SLT2, hits give low values
[8] = S. cerevisiae deletion strains, locus YHR087W, strain rtc3, hits give low values
[9] = S. cerevisiae deletion strains, locus YJR043C, strain POL32, hits give low values
[10] = S. cerevisiae deletion strains, locus YJR075W, strain HOC1, hits give low values
[11] = S. cerevisiae deletion strains, locus YKL190W, strain CNB1, hits give low values
[12] = S. cerevisiae deletion strains, locus YLR039C, strain RIC1, hits give low values
[13] = S. cerevisiae deletion strains, locus YLR058C, strain SHM2 (second series), hits give low values
[14] = S. cerevisiae deletion strains, locus YLR085C, strain ARP6, hits give low values
[15] = S. cerevisiae deletion strains, locus YLR262C, strain YPT6, hits give low values
[16] = S. cerevisiae deletion strains, locus YML094W, strain GIM5, hits give low values
[17] = S. cerevisiae deletion strains, locus YMR219W, strain ESC1, hits give low values
[18] = S. cerevisiae deletion strains, locus YMR263W, strain SAP30, hits give low values
[19] = S. cerevisiae deletion strains, locus YNL153C, strain GIM3, hits give low values
[20] = S. cerevisiae deletion strains, locus YNL298W, strain CLA4 (second series), hits give low values
[21] = S. cerevisiae deletion strains, locus YNL322C, strain KRE1, hits give low values
[22] = S. cerevisiae deletion strains, locus YNR030W, strain Alg12, hits give low values
[23] = S. cerevisiae deletion strains, locus YPL055C, strain LGE1, hits give low values
[24] = S. cerevisiae deletion strains, locus YPR135W, strain CTF4, hits give low values
[25] = S. cerevisiae strains, strain wild type, hits give low values

Measured: normalized growth

NC(N)=NC(N)=Nc1ccccc1C(F)(F)F
inactive: [1] 0.987 | [2] 0.982 | S. cerevisiae deletion strains, locus YCL061C, strain MRC1, hits give low values 1.01 | [3] 0.969 | [4] 0.895 | [5] 0.993 | [6] 0.979 | [7] 0.935 | [8] 0.966 | [9] 0.998 | [10] 1.01 | [11] 0.997 | [12] 0.989 | [13] 0.982 | [14] 1.01 | [15] 0.997 | [16] 0.923 | [17] 0.987 | [18] 1.06 | S. cerevisiae deletion strains, locus YNL128W, strain TEP1, hits give low values 0.984 | [19] 1.02 | [20] 0.938 | [21] 0.993 | [22] 0.983 | [23] 0.962 | [24] 0.922 | [25] 0.986

CCOC(=O)c1sc2sc(C(=O)c3ccc(Cl)cc3)c(C)c2c1C
inactive: [1] 1 | [2] 1.03 | [3] 1 | S. cerevisiae deletion strains, locus YDL134C, strain PPH21, hits give low values 1.01 | [4] 0.91 | [5] 1.02 | [6] 1.01 | [7] 1.1 | [8] 1.01 | [9] 0.991 | [10] 1.03 | [11] 1.02 | [12] 1.06 | [13] 1.01 | [14] 1.06 | [15] 1.06 | [16] 1.01 | [17] 1 | [18] 0.937 | S. cerevisiae deletion strains, locus YMR307W, strain GAS1, hits give low values 1.07 | [19] 1 | [20] 1.05 | [21] 1.01 | [22] 1.03 | [23] 0.904 | S. cerevisiae deletion strains, locus YPL241C, strain CIN2, hits give low values 1.01 | [24] 1.09 | [25] 1.02

CCOC(=O)c1sc(S(C)=NC(=O)Nc2ccc(Cl)cc2)c2c1CCC=C2 (stereo unspecified)
active: S. cerevisiae deletion strains, locus YLR113W, strain HOG1, hits give low values 0.859
inactive: S. cerevisiae deletion strains, locus YAR019C, strain CDC15, hits give low values 0.985 | S. cerevisiae deletion strains, locus YBL105C, strain PKC1, hits give low values 0.974 | S. cerevisiae deletion strains, locus YBR135W, strain CKS1, hits give low values 0.974 | S. cerevisiae deletion strains, locus YBR136W, strain MEC1, hits give low values 0.974 | S. cerevisiae deletion strains, locus YBR160W, strain CDC28, hits give low values 0.978 | S. cerevisiae deletion strains, locus YDL017W, strain CDC7, hits give low values 0.979 | S. cerevisiae deletion strains, locus YDL028C, strain MPS1, hits give low values 0.971 | [3] 0.97 | S. cerevisiae deletion strains, locus YDL108W, strain KIN28, hits give low values 0.972 | S. cerevisiae deletion strains, locus YDL132W, strain cdc53, hits give low values 0.965 | S. cerevisiae deletion strains, locus YDL214C, strain PRR2, hits give low values 0.922 | S. cerevisiae deletion strains, locus YDR052C, strain DBF4, hits give low values 0.981 | S. cerevisiae deletion strains, locus YDR054C, strain cdc34, hits give low values 0.974 | S. cerevisiae deletion strains, locus YDR226W, strain ADK1, hits give low values 0.963 | S. cerevisiae deletion strains, locus YDR477W, strain SNF1, hits give low values 0.937 | S. cerevisiae deletion strains, locus YER123W, strain YCK3, hits give low values 0.923 | S. cerevisiae deletion strains, locus YER133W, strain GLC7, hits give low values 0.945 | S. cerevisiae deletion strains, locus YFL009W, strain cdc4, hits give low values 0.973 | S. cerevisiae deletion strains, locus YFL029C, strain CAK1, hits give low values 0.977 | S. cerevisiae deletion strains, locus YFR003C, strain YPI1, hits give low values 0.976 | S. cerevisiae deletion strains, locus YFR019W, strain FAB1, hits give low values 0.94 | S. cerevisiae deletion strains, locus YFR028C, strain CDC14, hits give low values 0.975 | S. cerevisiae deletion strains, locus YGR040W, strain KSS1, hits give low values 0.922 | S. cerevisiae deletion strains, locus YGR052W, strain FMP48, hits give low values 0.954 | S. cerevisiae deletion strains, locus YGR092W, strain DBF2, hits give low values 0.947 | [7] 1.05 | S. cerevisiae deletion strains, locus YHR079C, strain IRE1, hits give low values 1.01 | S. cerevisiae deletion strains, locus YHR082C, strain KSP1, hits give low values 1.02 | S. cerevisiae deletion strains, locus YHR205W, strain SCH9, hits give low values 0.959 | S. cerevisiae deletion strains, locus YIL147C, strain SLN1, hits give low values 0.968 | S. cerevisiae deletion strains, locus YJL095W, strain BCK1, hits give low values 0.963 | S. cerevisiae deletion strains, locus YJL128C, strain PBS2, hits give low values 0.94 | S. cerevisiae deletion strains, locus YJL157C, strain FAR1, hits give low values 0.941 | S. cerevisiae deletion strains, locus YJR016C, strain ILV3, hits give low values 0.976 | S. cerevisiae deletion strains, locus YJR066W, strain TOR1 (second series), hits give low values 0.923 | S. cerevisiae deletion strains, locus YJR066W, strain TOR1, hits give low values 1.02 | S. cerevisiae deletion strains, locus YKL048C, strain ELM1, hits give low values 0.96 | S. cerevisiae deletion strains, locus YKL067W, strain YNK1, hits give low values 0.938 | S. cerevisiae deletion strains, locus YKL101W, strain HSL1, hits give low values 0.902 | S. cerevisiae deletion strains, locus YKL193C, strain SDS22, hits give low values 0.974 | S. cerevisiae deletion strains, locus YKL203C, strain TOR2, hits give low values 1.02 | S. cerevisiae deletion strains, locus YLR133W, strain CKI1, hits give low values 0.926 | S. cerevisiae deletion strains, locus YLR403W, strain SFP1, hits give low values 0.953 | S. cerevisiae deletion strains, locus YML070W, strain DAK1, hits give low values 0.916 | S. cerevisiae deletion strains, locus YMR001C, strain CDC5, hits give low values 0.978 | S. cerevisiae deletion strains, locus YMR205C, strain PFK2 (second series), hits give low values 0.951 | S. cerevisiae deletion strains, locus YMR277W, strain FCP1, hits give low values 0.974 | S. cerevisiae deletion strains, locus YNL006W, strain LST8, hits give low values 0.982 | S. cerevisiae deletion strains, locus YNL020C, strain ARK1, hits give low values 0.93 | S. cerevisiae deletion strains, locus YNL161W, strain CBK1, hits give low values 0.978 | S. cerevisiae deletion strains, locus YNL183C, strain NPR1, hits give low values 1 | S. cerevisiae deletion strains, locus YNL207W, strain RIO2, hits give low values 0.968 | S. cerevisiae deletion strains, locus YNL222W, strain SSU72, hits give low values 0.975 | S. cerevisiae deletion strains, locus YNL307C, strain MCK1 (second series), hits give low values 0.951 | S. cerevisiae deletion strains, locus YOL078W, strain AVO1, hits give low values 0.96 | S. cerevisiae deletion strains, locus YOL136C, strain PFK27, hits give low values 0.895 | S. cerevisiae deletion strains, locus YOR061W, strain CKA2, hits give low values 0.945 | S. cerevisiae deletion strains, locus YOR119C, strain RIO1, hits give low values 0.998 | S. cerevisiae deletion strains, locus YOR231W, strain MKK1, hits give low values 0.894 | S. cerevisiae deletion strains, locus YOR329C, strain SCD5, hits give low values 0.976 | S. cerevisiae deletion strains, locus YPL031C, strain PHO85, hits give low values 0.94 | S. cerevisiae deletion strains, locus YPL153C, strain RAD53, hits give low values 0.953 | S. cerevisiae deletion strains, locus YPL204W, strain HRR25, hits give low values 0.9 | S. cerevisiae deletion strains, locus YPL209C, strain IPL1, hits give low values 0.968 | S. cerevisiae deletion strains, locus YPL256C, strain CLN2, hits give low values 0.999 | S. cerevisiae deletion strains, locus YPR025C, strain CCL1, hits give low values 0.981 | S. cerevisiae deletion strains, locus YPR106W, strain ISR1, hits give low values 0.962 | S. cerevisiae deletion strains, locus YPR111W, strain DBF20, hits give low values 0.985 | S. cerevisiae deletion strains, strain NNK1, hits give low values 0.961 | S. cerevisiae deletion strains, strain TSCII, hits give low values 0.97
